Most compounds without a hit are left out; they make up all but 0.81% or so of the library.
SARS PLpro yeast: inhibitors of SARS-CoV papain-like protease in yeast. AID 485353. S. cerevisiae expressing SARS-CoV PLpro, growth rescue. 330,000 compounds, 0.19% hits. Potency, µM (titrated, usually from 32.9 µM), without a hit: at the top dose activity, positive = growth rescue, hits mostly activators; calls by dose curve; also: 0% is about no effect; nearly all actives have a fitted effect of over 55% in size
RE007 growth inh: less growth of the S. pombe RE007 Vpr strain; Potency, µM (series often up to 92.2 µM), without a hit: top-dose activity change, negative = less growth, hits mostly inhibitors; AID 651644; 360,000 compounds, 0.21% hits; S. pombe RE007 Vpr strain, BacTiter-Glo ATP luminescence, 24 h; active = well fitted falling curve with a large enough effect; inconclusive = small, poorly fitted or top-dose-only effect; inactive = no such curve, though single readings can be large or run the other way; also: % is scaled to controls: 0 for no effect and ±100 for the full control effect; nearly all actives have a fitted effect of over 50% in size
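Fission yeast strain RE007, carrying one chromosomally integrated HIV-1 vpr copy, was seeded at OD 0.01 in PMG+AL medium with 23 nL pinned compound. After 24 h at 30 °C and 99% humidity, viability was read by BacTiter-Glo luminescence.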
AMA1-RON2 inh: AMA1-RON2 (P. falciparum) interaction inhibition; AlphaScreen AMA1-biotinylated RON2 peptide binding; Potency, µM (series often up to 58.2 µM), without a hit: at the top dose activity change, negative = inhibition, actives largely listed as inhibitors; 360,000 compounds, 0.2% hits;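 also: 0% = vehicle wells and -100% = peptide control; nearly all actives have a fitted effect of over 45% in size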
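AMA1 (3D7) with his tag at 25 nM final met compounds first, then biotinylated RON2 peptide at 25 nM; detection used donor plus acceptor beads, 10 µg/mL apiece, read by AlphaScreen after 30 min at room temperature.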
LmPK inh: blocks Leishmania mexicana pyruvate kinase activity | AID 1721 | 290,000 compounds, 0.37% hits | Q27686 | purified LmPK, Kinase-Glo ATP luminescence, 1 h | Potency, µM (titrated, usually from 57.5 µM), inactives show at the top dose activity change, negative = inhibition, most hits filed as inhibitors; also: % is scaled to controls: 0 for no effect and ±100 for the full control effect
Target sequence (Q27686 whole entry, looked up): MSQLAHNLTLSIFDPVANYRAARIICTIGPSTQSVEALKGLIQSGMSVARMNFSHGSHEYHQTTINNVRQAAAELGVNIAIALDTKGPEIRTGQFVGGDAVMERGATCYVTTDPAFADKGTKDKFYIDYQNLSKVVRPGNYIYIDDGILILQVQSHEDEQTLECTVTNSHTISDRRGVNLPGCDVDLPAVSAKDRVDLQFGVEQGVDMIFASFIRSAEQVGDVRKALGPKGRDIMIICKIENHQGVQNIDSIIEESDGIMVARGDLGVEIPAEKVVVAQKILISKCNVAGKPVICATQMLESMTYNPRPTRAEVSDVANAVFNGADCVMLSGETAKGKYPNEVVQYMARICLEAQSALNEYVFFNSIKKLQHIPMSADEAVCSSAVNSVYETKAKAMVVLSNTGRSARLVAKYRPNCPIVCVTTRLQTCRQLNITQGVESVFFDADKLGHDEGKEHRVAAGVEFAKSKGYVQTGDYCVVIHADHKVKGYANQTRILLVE
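Pyruvate kinase activity monitored as ATP production (luciferase luminescence). Conditions: 0.1 nM enzyme, 0.5 mM PEP, 0.1 mM ADP, 1 h, RT; normalized against uninhibited and no-enzyme wells.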
TbPYK inhibitor: inhibitors of Trypanosoma brucei pyruvate kinase | Potency, µM (top dose mostly 76.8 µM), for the others: at the top dose activity, negative = inhibition, most hits filed as inhibitors | TbPYK enzyme, Kinase-Glo Plus ATP luminescence, 45 min | 410,000 compounds, 0.12% hits | Q57TT1; also: % is scaled to controls: 0 for no effect and ±100 for the full control effect; nearly all actives have a fitted effect of over 50% in size
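Activity of T. brucei pyruvate kinase was followed by Kinase-Glo Plus luminescence after the enzyme reacted 45 min at room temperature with 130 uM ADP (final) and substrate. Test compounds were added before ADP at multiple concentrations.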
* hit, by the source's call; u = inconclusive; x = not tested or not shown; [ ] = another dose, or the depositor's remark. Unless noted, calls follow the shape of the dose curve; as a rule, active = well fitted curve in the direction sought with a large enough effect; inconclusive = small, poorly fitted or top-dose-only effect, or another doubt; inactive = no such curve, though single readings can be large; an effect the other way counts as inactive or inconclusive. Potency is read from the fitted curve at half-maximal effect.

SMILES	SARS PLpro yeast	RE007 growth inh	AMA1-RON2 inh	LmPK inh	TbPYK inhibitor
N#C/C(C(=O)c1ccccc1)=C1/CCCCCN1	5%	28µM*	-9%	-18%	0%
CCOC(=O)c1cccc(NS(=O)(=O)c2ccc3[nH]c4c(c3c2)CCCC4)c1	x	x	x	x	2%
CCOc1ccccc1NC1=C(Cl)C(=O)N(Cc2ccccc2)C1=O	-16%	-2%	-13%	2%	-3%
N/C(=N\OC(=O)c1ccccc1Cl)c1ccccc1	6%	-21%	23%	14µM*	-17%
CCN(CC)c1ccc(Nc2nc(N3CCOCC3)c3ccccc3n2)cc1	-18%	15%	24µM*	5%	u
COc1ccc2nc(/N=C/c3c(C)[nH]n(-c4ccc(C)cc4)c3=O)sc2c1	-79%	u	1%	13µM*	-23%
Fc1ccc(-n2c(-c3cc(C4CC4)[nH]n3)n[nH]c2=S)cc1Cl	1%	-7%	51%	11µM*	u
COc1ccc(OC)c(-n2c(-c3ccc(C)cc3)n[nH]c2=S)c1	10%	-1%	44%	2.5µM*	u
O=c1oc2cc(O)c(Cl)cc2c2ccccc12	-29%	25%	2%	-6%	-12%
O=C1CC(Sc2nnnn2C2CCCCC2)C(=O)N1c1ccccc1 (configuration not stated)	-87%	u	-6%	6%	-12%
CCCN1/C(=C2/SC(=S)N(CC)C2=O)C=Cc2ccccc21	27%	10%	3.2µM*	u	-4%
Oc1ccc(/C=N/Nc2nccnc2Cl)c(O)c1	3.2µM*	-17%	-1%	13µM*	u
O=C(NC(c1ccccc1)c1cc(Cl)c2cccnc2c1O)c1cccnc1 (configuration not stated)	1.8µM*	x	x	0%	x
CN(C)c1ccc(N=Nc2ccccc2C(=O)OCC(=O)NCC2CCCCC2)cc1	-13%	8%	11µM*	-1%	-5%
CCCCCCCC/C=C\CCCCCCCC(=O)OC[C@@H](O)[C@H]1OC[C@H](O)[C@H]1O	x	x	x	x	-8%
COC(=O)c1ccc(NC(=O)Cn2c(=O)oc3ccccc32)cc1	x	x	x	x	2%
COc1ccc(NC(=O)c2nc3ccccc3s2)cc1	-15%	-30%	14%	16µM*	-12%
COc1ccc(Cl)cc1-c1n[nH]c(=S)n1C1CCCCC1	16%	11%	132%	7.1µM*	u
O=C(O)C1=C(CSc2nnnn2CS(=O)(=O)O)CS[C@@H]2[C@H](NC(=O)[C@H](O)c3ccccc3)C(=O)N12	x	x	x	x	-7%
CN(C)CCC(=O)c1ccc2c(c1)OCO2	-33%	11µM*	4%	1%	-12%
Nc1ccc2nc(-c3ccc(Cl)cc3)[nH]c2c1	-27%	-28%	21%	-2%	0%
O=C(CCl)c1ccc2c(c1)CCN2C(=O)C1CCCCC1	-7%	11µM*	-4%	1%	-3%
CC(C)Cn1c(C23CC4CC(CC(C4)C2)C3)n[nH]c1=S	3%	-11%	61%	25µM*	u
COc1ccc(OC)c(CNC(=O)Cn2nc(C)c3nn(-c4ccc(Cl)cc4)c(C)c3c2=O)c1	x	x	x	x	-5%
C/C=C/C1=Cc2ccccc2C(CC(=O)OC)N1C(=O)OC (configuration not stated)	x	x	x	-1%[11.5 µM]	x
SMILES	SARS PLpro yeast	RE007 growth inh	AMA1-RON2 inh	LmPK inh	TbPYK inhibitor
O=C1C(C=Nc2ccccc2O)=C(O)c2ccccc21	-25%	u	53%	u	-11%
CCCC[C@]12Cc3ccccc3C(O1)c1c(cc(-c3ccccc3)oc1=O)O2	-17%[6.58 µM]	x	x	-7%[11.5 µM]	x
Oc1c(C(Nc2nccs2)c2ccc(C(F)(F)F)cc2)ccc2cccnc12 (configuration not stated)	-26%	-19%	1%	0%	-1%
CCC(=O)N1CCN(c2cc3c(cc2F)c(=O)c(C(=O)O)cn3CC)CC1	x	-16%	-18%	x	2%
Cc1nc(Nc2nc3ccccc3o2)nc2c1CCC2	2%	-4%	57%	16µM*	0%
O=C(Nc1ccc(NC(=O)C2CC2)nc1)c1ccccn1	3%	-14%	73%	14µM*	-27%
COc1ccc(CCN(C)C2CC(=O)N(c3ccccc3)C2=O)cc1OC (configuration not stated)	-4%	6.3µM*	-5%	1%	-2%
CC(=O)Nc1ccc(S(=O)(=O)NN=c2sc3ccccc3n2C)cc1N	x	-2%	13%	x	4%
CCOC(=O)c1ccc(N2C(=O)CC(N3CCC(O)(c4ccc(Cl)cc4)CC3)C2=O)cc1 (configuration not stated)	-36%	u	5%	0%	-2%
CCCN(C(=O)c1cc2c(s1)-c1ccccc1SC2)c1ccccc1F	x	x	x	x	4%
COc1ccc(NC2=NCC(C)S2)cc1 (configuration not stated)	-1%	-13%	4%	8%	5%
COc1ccccc1NS(=O)(=O)c1cc(NC(=O)c2ccc(Cl)nc2)ccc1Cl	-3%	-16%	2%	0%	-5%
CCOC(=O)CCCCC(=O)c1[nH]c(=O)[nH]c1CSCCO	14%	-2%	7.5µM*	-3%	0%
N#Cc1ccc(/C=C/C(=O)c2ccco2)cc1	-63%	18µM*	5%	2%	-3%
CCCCCCOc1ccc(/C(C)=N/NC2=NCCN2)cc1	-7%	35µM*	-21%	-5%	10%
COCCCn1c(C23CC4CC(CC(C4)C2)C3)n[nH]c1=S	9%	10%	68%	-9%	u
CN1C(=O)c2ccccc2Sc2ccc(NC(=O)COc3ccc(Cl)cc3)cc21	x	x	x	x	7%
Cn1nnnc1SC1CC(=O)N(c2ccccc2)C1=O (configuration not stated)	-5%	32µM*	-2%	2%	-11%
Cc1ccc(-n2nc3c(N4CCC(C(=O)NC(C)c5ccccc5)CC4)nnc(C)c3c2C)cc1 (configuration not stated)	x	x	x	x	-1%
O=C(CCl)c1ccc2c(c1)CCN2C(=O)C1CC1	21%	x	x	-1%	x
CCN(CC)c1ccc(/C=C2\C(=O)c3ccc(C(=O)O)cc3C2=O)cc1	-26%	-20%	-12%[11.6 µM]	-21%	25µM*
COc1ccc(-c2cc(=O)oc3cc(OC(C)C(=O)NCc4ccccn4)ccc23)cc1 (configuration not stated)	4µM*	0%	19%	-5%	-2%
Nc1c(Br)cc2oc(-c3ccccc3)nc2c1Br	15%	11%	-11%	-4%	0%
CCOC(=O)CCc1c(C)nc(SCC(=O)O)c(C#N)c1C	5%	6%	5%	26%	32µM*
COc1ccc(-c2onc(C)c2C)cc1S(=O)(=O)Nc1cccc(C#N)c1	x	x	x	x	13%[15.4 µM]
O=C1C=C(O)c2c(O)cc(O)c(O)c2C1=O	x	-2%	1µM*	x	-44%
O=C1CC(N2CCSCC2)C(=O)N1c1ccc(Br)cc1 (configuration not stated)	-5%	u	-5%	6%	-5%
Nc1c(/C=C2/C=CC(=O)C(O)=C2)c(=O)nc2sc(CC(=O)N3CCCCC3)nn12	11µM*	8%	6%	12%	0%

Screening results (PubChem)
